Source: PubChem
Rows were chosen to be rich in hits. Some 2.3% of all compounds tested hit in one or more screens of this group.
ABHD5 PLIN5 PPI = blocks binding of human ABHD5 to perilipin-5; inhibition, % at 4 µM; 360,000 tested, 0.78% active; Split G. princeps luciferase complementation, luminescence, 4 h; Q00G26+Q8WTS1;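 active = inhibition above the mean inhibition across every tested compound plus 3 SD, cut at about 22% in these data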
m5-HT2A agonist = activates the mouse 5-HT2A serotonin receptor. CHO-K1 mHTR2A beta-arrestin complementation, luminescence; percent of 30 µM serotonin response. activation, % at 7.6 µM. P35363. 360,000 tested, 0.66% active;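 active = activation above a run cutoff, the mean activation of all tested compounds plus 3 SD, cut at about 14% in these data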
Target sequence (P35363 whole entry, looked up): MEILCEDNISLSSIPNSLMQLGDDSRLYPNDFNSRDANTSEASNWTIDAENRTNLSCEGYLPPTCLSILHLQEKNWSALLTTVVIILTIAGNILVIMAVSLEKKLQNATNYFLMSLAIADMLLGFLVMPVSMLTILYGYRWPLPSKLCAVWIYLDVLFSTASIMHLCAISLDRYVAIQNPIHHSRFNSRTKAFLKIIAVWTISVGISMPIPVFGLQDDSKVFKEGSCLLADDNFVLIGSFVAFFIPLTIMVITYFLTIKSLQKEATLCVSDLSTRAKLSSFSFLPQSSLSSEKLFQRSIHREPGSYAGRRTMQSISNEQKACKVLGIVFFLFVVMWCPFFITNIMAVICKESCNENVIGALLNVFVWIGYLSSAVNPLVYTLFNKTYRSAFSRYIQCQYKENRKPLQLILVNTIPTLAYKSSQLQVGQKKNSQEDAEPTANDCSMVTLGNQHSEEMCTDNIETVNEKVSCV
B2AR ag = human beta-2 adrenergic receptor agonism by FAP; Am2.2-beta2AR cells, FAP receptor internalization, flow cytometry; AID 504454; response, % (test concentration not listed); P07550; 340,000 tested, 0.43% active;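 active = response above a set limit, near 3 SD of response in nonfluorescent compounds, cut at about 42% in these data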
NTR1 ag = activates human neurotensin receptor 1; P30989; NTR1-U2OS beta-arrestin-GFP spot imaging, agonist mode; activation, % at 20 µM; 330,000 tested, 0.17% active;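 active = activation at or above 40% of the spot to cytoplasm intensity ratio, with at least 20 cells analyzed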
Granule exo inh = blocks lytic granule exocytosis. TALL-104 LAMP-1 surface exposure, flow cytometry; cells stimulated with thapsigargin and PMA. inhibition, % at 10 µM. 360,000 tested, 0.66% active;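 active = inhibition above about 55%, limit read from the data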
ABHD5-PLIN5 conf = confirmation of human ABHD5-PLIN5 interaction inhibitors; shares compounds with ABHD5 PLIN5 PPI; biochemical ABHD5-PLIN5 interaction, luminescence; inhibition, % at 4 µM; 2,200 tested, 67% active; in the data active = inhibition above about 23%
HNF4 counter = HNF4 split-luciferase signal hit, counter-screen; shares compounds with ABHD5 PLIN5 PPI; HNF4 dimerization, luminescence, biochemical; inhibition, % at 4 µM; 2,200 tested, 77% active; AID 651674;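 active = mean inhibition across replicate wells exceeding the computed hit threshold, cut at about 13% in these data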;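 also: light from luciferase halves that rejoin when HNF4 fusion proteins dimerize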
Each line names hits and unclear results; the compound was inactive in the other large screens (follow-up assays come after a bar, where shown).

COc1cc(-c2nnc3n2N=C(c2ccccc2)CS3)cc(OC)c1OC	none
Cc1c(N=C2C=C(Br)C(=O)C(Br)=C2)c(=O)n(-c2ccccc2)n1C	none
CCOC(=O)[C@]12CCCC=C1N(Cc1ccc(Cl)cc1Cl)C(=O)[C@H](CC(=O)NCc1cccc(C(F)(F)F)c1)C2	none (no result: B2AR ag, NTR1 ag)
O=C(NCc1ccccc1)C(c1ccc(-c2ccccc2)cc1)n1c(=O)c(-c2ccco2)nc2ccccc21 (stereo not drawn)	ABHD5 PLIN5 PPI 87 (no result: B2AR ag, NTR1 ag) | ABHD5-PLIN5 conf 75 | HNF4 counter 14
CC1=C(C)CS(=O)N(S(=O)(=O)c2ccccc2)C1 (stereo not drawn)	ABHD5 PLIN5 PPI 58 | ABHD5-PLIN5 conf 72 | HNF4 counter 101
Cc1ccc(CS(=O)(=O)c2ncc(Cl)c(C(=O)Nc3nnc(C(C)C)s3)n2)cc1	ABHD5 PLIN5 PPI 57 | ABHD5-PLIN5 conf 87 | HNF4 counter 55
O=S(=O)(c1c(F)cccc1F)N1CCN(Cc2c(O)ccc3ccccc23)CC1	ABHD5 PLIN5 PPI 27 | ABHD5-PLIN5 conf 43 | HNF4 counter 77
Cc1cc(SCC(=O)NC(=O)NCc2ccco2)nc2c(C)cccc12	ABHD5 PLIN5 PPI 40 | ABHD5-PLIN5 conf 27 | HNF4 counter 38
CCOc1ccc2cc(/C=C/C(=O)c3ccco3)c(Cl)nc2c1	ABHD5 PLIN5 PPI 25 | ABHD5-PLIN5 conf 71 | HNF4 counter 56
CCn1c(=O)c([N+](=O)[O-])c(Cl)c2ccccc21	ABHD5 PLIN5 PPI 41, B2AR ag 77 | ABHD5-PLIN5 conf 71 | HNF4 counter 95
O=C1NC[C@H](CCCCN2C[C@H](Cc3ccccc3)N(CCC3CCCCC3)C(=O)C2=O)N(CCc2ccccc2)C1=O	none (no result: B2AR ag, NTR1 ag)
N#Cc1ccccc1OCc1cn(CC(=O)c2ccc(O)cc2)nn1	ABHD5 PLIN5 PPI 31 (no result: NTR1 ag) | ABHD5-PLIN5 conf 66 | HNF4 counter 39
COc1cccc(C(=O)Nc2ccc(C(=O)c3ccncc3)cc2)c1	none
O=[N+]([O-])c1ccccc1/C=C/CN1CCN(Cc2ccc3c(c2)OCO3)CC1	none
CSc1nnc(NC(=O)c2nc(S(=O)(=O)Cc3ccccc3F)ncc2Cl)s1	ABHD5 PLIN5 PPI 25 | ABHD5-PLIN5 conf 86 | HNF4 counter 55
CCOc1ccc(CCNC(=O)COC(=O)c2cccc(S(=O)(=O)N3CCCC3)c2)cc1OCC	none
CCOC(=O)N1CCN(C(=O)C[C@@H]2C[C@@]3(C(=O)OCC)CCC=C3N(Cc3ccc(Cl)cc3Cl)C2=O)CC1	ABHD5 PLIN5 PPI 26 (no result: B2AR ag, NTR1 ag) | ABHD5-PLIN5 conf 35 | HNF4 counter inactive
OC(c1ccc(F)c(F)c1)c1nc(-c2ccc3c(c2)OCO3)cs1 (stereo not drawn)	none (no result: B2AR ag, NTR1 ag)
CCC(=O)N1CCc2cc(Br)cc(S(=O)(=O)CC(=O)OC)c21	none
COc1cc2c(Cc3ccccc3)cncc2cc1O	none (no result: NTR1 ag)
CC(c1ccccc1)C(OC(=O)c1cccc([N+](=O)[O-])c1C(=O)O)c1ccccc1 (stereo not drawn)	none (no result: NTR1 ag)
O=C(NC(=S)N1CCN(c2ccccn2)CC1)c1ccco1	none
COc1cc(C(C)=O)ccc1OCC(=O)N(CCC1=CCCCC1)c1c(N)n(Cc2ccccc2)c(=O)[nH]c1=O	none
Cc1ccccc1S(=O)(=O)NC(=O)C1(C)CCN1C(=O)C1(c2ccc(Cl)cc2)CCC1 (stereo not drawn)	none (no result: B2AR ag, NTR1 ag)
CC1(C(=O)NCc2ccc(C(F)(F)F)cc2)CCN1Cc1ccc(-c2ccccc2)o1 (stereo not drawn)	ABHD5 PLIN5 PPI 31 (no result: B2AR ag, NTR1 ag) | ABHD5-PLIN5 conf inactive | HNF4 counter 25
CN(C)C(=O)c1cccc(-c2cnc3c(NC=O)cc(-c4ccccc4Cl)cn23)c1	ABHD5 PLIN5 PPI 24 (no result: B2AR ag, NTR1 ag) | ABHD5-PLIN5 conf inactive | HNF4 counter inactive
CCN(CC)CCN(Cc1cc2cc3c(cc2[nH]c1=O)OCO3)C(=S)NC	none
COc1cc2cc(CCOC(=O)c3ccc(C#N)cc3)oc(=O)c2cc1OC	none
CCCCn1c(N(CCOC(C)=O)C(C)=O)nc2ccccc21	none
CCc1nn(C(C)C(=O)N2CCN(c3ccc(OC)cc3)CC2)c(=O)c2cc3occc3n12 (stereo not drawn)	none
CCCCCNC(=O)C(C1CC1)n1c(=O)c(-c2ccco2)nc2ccccc21 (stereo not drawn)	ABHD5 PLIN5 PPI 31 (no result: B2AR ag, NTR1 ag) | ABHD5-PLIN5 conf 61 | HNF4 counter 23
C[C@@H]1CN([C@@H](C)CO)S(=O)(=O)c2ccc(Br)cc2O[C@H]1CN(C)Cc1ccncc1	none (no result: B2AR ag, NTR1 ag)
CN(CCO)c1cc(Sc2nc3ccccc3s2)c2nonc2c1[N+](=O)[O-]	ABHD5 PLIN5 PPI 49, B2AR ag 99, Granule exo inh 56 | ABHD5-PLIN5 conf 80 | HNF4 counter 114
CCOc1cc(OCC)cc(C(=O)N2CCC[C@H]2C(=O)N2CCC[C@H]2C(=O)N[C@H](C)c2ccccc2)c1	none (no result: B2AR ag, NTR1 ag)
Nc1ccccc1SC(CC(=O)c1ccccc1)c1ccccc1 (stereo not drawn)	ABHD5 PLIN5 PPI 68 (no result: B2AR ag, NTR1 ag) | ABHD5-PLIN5 conf inactive | HNF4 counter 79
CCN(CCCc1ccccc1)CCCc1ccccc1	ABHD5 PLIN5 PPI 38 | ABHD5-PLIN5 conf 74 | HNF4 counter 33
O=[N+]([O-])/C=C\c1ccc(N2CCCC2)c(F)c1	ABHD5 PLIN5 PPI 64.2, Granule exo inh 75.2 (no result: NTR1 ag) | ABHD5-PLIN5 conf 98.4 | HNF4 counter 100.0
COc1cccc(C=C(C(C)=O)C(=O)c2ccccc2)c1	ABHD5 PLIN5 PPI 77.1 (no result: B2AR ag, NTR1 ag) | ABHD5-PLIN5 conf 87.2 | HNF4 counter 80.3
CCOC(=O)[C@]12CCC=C1N(Cc1ccc(Cl)cc1Cl)C(=O)[C@H](CC(=O)NCc1cccc(C(F)(F)F)c1)C2	ABHD5 PLIN5 PPI 25 (no result: B2AR ag, NTR1 ag) | ABHD5-PLIN5 conf inactive | HNF4 counter inactive
Cc1cccc(C)c1NC(=O)C(c1ccc(-c2ccccc2)cc1)n1c(=O)c(-c2ccco2)nc2ccccc21 (stereo not drawn)	ABHD5 PLIN5 PPI 89.6 (no result: B2AR ag, NTR1 ag) | ABHD5-PLIN5 conf 95.9 | HNF4 counter 26.7
O=C(NC1CCCCC1)C(c1ccc(C(F)(F)F)cc1)n1c(=O)c(-c2ccco2)nc2ccccc21 (stereo not drawn)	ABHD5 PLIN5 PPI 85 (no result: B2AR ag, NTR1 ag) | ABHD5-PLIN5 conf 90 | HNF4 counter 13
COC/C=C/C1=CC2=CC(=O)C(C)(OC(=O)C3CCCC3)C(=O)C2=CO1 (stereo not drawn)	ABHD5 PLIN5 PPI 36 | ABHD5-PLIN5 conf 67 | HNF4 counter 39
COc1cccc(-c2ccc(NC(=O)C3CCCN(CCCn4nc(C)cc4C)C3)cc2)c1 (stereo not drawn)	none
CCCCCNC(=O)C(c1cccc2ccccc12)n1c(=O)c(-c2ccco2)nc2ccccc21 (stereo not drawn)	ABHD5 PLIN5 PPI 84 (no result: B2AR ag, NTR1 ag) | ABHD5-PLIN5 conf 82 | HNF4 counter 35
O=C1C=CC(=Nc2ccc3c(c2)Cc2cc(F)ccc2-3)O1	ABHD5 PLIN5 PPI 29 (no result: NTR1 ag) | ABHD5-PLIN5 conf 33 | HNF4 counter 60
COC(=O)[C@H](Cc1ccccc1)NS(=O)(=O)c1ccc(F)cc1Br	none (no result: NTR1 ag)
COc1ccc(CN2[C@@H](CC(C)=O)c3ccc(/C=C/C(C)=O)cc3S2(=O)=O)cc1	ABHD5 PLIN5 PPI 35 | ABHD5-PLIN5 conf 70 | HNF4 counter 62
N#CC(C#N)=NNc1ccc2cn[nH]c2c1	ABHD5 PLIN5 PPI 48 (no result: B2AR ag, NTR1 ag) | ABHD5-PLIN5 conf 55 | HNF4 counter 58
CC1CCCCC1NC(=O)/C(C#N)=C/c1ccccc1F (stereo not drawn)	ABHD5 PLIN5 PPI 33.5 | ABHD5-PLIN5 conf 82.1 | HNF4 counter 77.9
